Measurements taken from PubChem BioAssay (NCATS).
Where “and” joins values, the source holds several entries; their conditions need not be identical. Identical values can stand only once. Results filed as inconclusive are left out. Entries that show only a call come without a potency. Calls of active or inactive are those of the source. Unless noted, the call rests on the fitted dose curve; in most records, active means well fitted curve in the direction sought with a large enough effect; inconclusive means small, poorly fitted or top-dose-only effect, or another doubt; inactive means no such curve, though single readings can be large; an effect the other way counts as inactive or inconclusive.

Assays:
[1] = Cellular Toxicity (caspase-3) HepG2 (AID 654);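 further: cells exposed to compound for 16 hours before reading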
How it was run: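 Caspase 3/7 activation is measured as a luminescence increase (aminoluciferin substrate) after 16 h compound exposure of human hepatocarcinoma HepG2 cells. AC50 values are Hill fits, scaled between DMSO baseline and 100 uM tamoxifen stimulation.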

[2] = MultiTox-Fluor Cytotoxicity Assay - LYMP1-002 - Dead Cells (AID 960); further: nearly all actives have a fitted effect of over 60% in size
How it was run: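 Dead-cell fluorescence (Ex/Em 485/520) after 16 h compound exposure at 37 C of LYMP1-002 lymphoblastoid cells in complete medium; AC50 by Hill equation, with data scaled between DMSO and 15 uM tetraoctylammonium bromide.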

[3] = MultiTox-Fluor Cytotoxicity Assay - LYMP1-003 - Live Cells (AID 962);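 further: cytotoxic hits lower the live-cell protease signal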
How it was run: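 Live-cell protease activity (GF-AFC substrate, 405/510 nm, 60 min at room temperature) after 16 h, 37 C compound exposure of human lymphoblastoid LYMP1-003 cells; concentration-response fitted to the Hill equation for AC50.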

[4] = Cell Viability - LYMP2-003 (AID 965);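 further: cells exposed to compounds for 24 h before reading; nearly all actives have a fitted effect of over 50% in size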
How it was run: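 qHTS, human lymphoblastoid line, 2500 cells/well, complete medium. 24 h drug, 37 C. ATP-based luminescent readout; Hill-fit AC50.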

[5] = Cell Viability - LYMP2-009 (AID 968); further: series mostly up to about 92 µM; nearly all actives have a fitted effect of over 55% in size
[6] = Cell Viability - LYMP2-017 (AID 972); further: series mostly up to about 92 µM; nearly all actives have a fitted effect of over 55% in size
How it was run: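 CellTiter-Glo luminescence (cellular ATP, 30 min RT) measured cytotoxicity after 24 hr compound treatment at 37 C. Cells were a human lymphoblastoid line, LYMP2-017, plated at 2500/well and incubated 5 hr first; concentration-response fitted with Hill equation for AC50.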

[7] = Cell Viability - LYMP2-021 (AID 974); further: nearly all actives have a fitted effect of over 55% in size
How it was run: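 AC50 values come from Hill-equation fits to CellTiter-Glo luminescence (ATP content), read after 24 hour compound exposure at 37 C of 2500 LYMP2-021 lymphoblastoid cells/well; tetraoctylammonium bromide as positive control.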

[8] = Cell Viability - LYMP2-010 (AID 981); further: nearly all actives have a fitted effect of over 55% in size
How it was run: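 CellTiter-Glo ATP luminescence measured cytotoxicity after 24 h compound exposure at 37 C. LYMP2-010 cells were seeded at 2500/well, with tetraoctylammonium bromide as control; concentration-response curves gave AC50 values by the Hill equation.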

[9] = Cell Viability - LYMP2-016 (AID 984); further: nearly all actives have a fitted effect of over 55% in size
How it was run: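 Concentration-dependent ATP depletion measured in LYMP2-016 lymphoblastoid cells, 24 h, 37 C; luciferase-based luminescent detection; Hill-equation AC50.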

[10] = Cell Viability - LYMP2-020 (AID 986)
How it was run: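 Cytotoxicity in qHTS format: luminescent ATP readout from CellTiter-Glo after 24 h compound exposure at 37 C in complete medium. LYMP2-020 lymphoblastoid cells were seeded at 2500/well; concentration-response data fitted to the Hill equation for AC50.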

[11] = Cell Viability - LYMP2-022 (AID 987); further: nearly all actives have a fitted effect of over 55% in size
How it was run: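 Cytotoxicity read as decreased cellular ATP (CellTiter-Glo luminescence, 30 min room temperature) after 24 hours compound exposure of 2500 lymphoblastoid LYMP2-022 cells/well at 37 C. Concentration-response data fitted with standard Hill equation for AC50.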

[12] = Cell Viability - LYMP2-024 (AID 988); further: nearly all actives have a fitted effect of over 60% in size
How it was run: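 Cytotoxicity was taken as a decrease in ATP (CellTiter-Glo luminescence) after 24 hr compound exposure at 37 C of LYMP2-024 lymphoblastoid cells, 2500 cells/well. Concentration-response data were fitted to the Hill equation to give AC50.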

[13] = Cell Viability - LYMP2-026 (AID 989); further: nearly all actives have a fitted effect of over 50% in size
How it was run: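 Cytotoxicity read as ATP-dependent luminescence (CellTiter-Glo, 30 min room temperature) after 24 h compound treatment at 37 C. LYMP2-026 lymphoblastoid line seeded at 2500 cells/well; AC50 derived by standard Hill equation.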

[14] = Cell Viability - LYMP1-002 - Assay at 24 hr (AID 993)
How it was run: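 qHTS cytotoxicity at 24 h: CellTiter-Glo ATP luminescence in lymphoblastoid line LYMP1-002 incubated with compound at 37 °C. Concentration-response modeled with the Hill equation for AC50; tetraoctylammonium bromide served as positive control.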

[15] = target: Retinoic acid receptor RXR-alpha (Homo sapiens) (UniProt P19793); test: qHTS assay for small molecule agonists of retinoid X receptor alpha signaling (AID 588544; calls by dose curve)
[16] = qHTS assay for small molecule antagonists of retinoid X receptor alpha signaling (AID 588546; active means well fitted inhibition curve with a large enough effect in the signal ratio, with a control signal flat, not every such curve was filed as active; the % refers to the signal ratio;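 further: cells stimulated with 9-cis-retinoic acid as agonist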); details: HEK293T RXRa-UAS-bla, beta-lactamase ratio, antagonist mode; measured here: W530 green channel, cytotoxicity proxy
How it was run: (§1)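 Beta-lactamase reporter inhibition, read as CCF4 fluorescence ratio (ex 405, em 460/530 nm) after 2 h at RT. HEK293T UAS-bla cells, 2500/well, were stimulated with 9-cis-RA at 500 or 100 nM final alongside test compound for 18 h at 37 C.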

[17] = target: Retinoic acid receptor RXR-alpha (Homo sapiens) (UniProt P19793); test: as above; details: HEK293T RXRa-UAS-bla, beta-lactamase ratio, antagonist mode
How it was run: as §1

[18] = target: Thyroid hormone receptor beta (Homo sapiens) (UniProt P10828); test: qHTS assay for small molecule antagonists of thyroid hormone receptor beta signaling (AID 588547; active means well fitted inhibition curve with a large enough effect in the signal ratio, with a control signal flat, not every such curve was filed as active; the % refers to the signal ratio;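 further: cells stimulated with 0.4 nM T3 agonist during compound exposure; series mostly up to about 77 µM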); details: TR-UAS-bla HEK293, beta-lactamase ratio, antagonist mode, 18 h
How it was run: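 TR-UAS-bla GripTite HEK293 cells in 2% charcoal/dextran FBS medium were preincubated 4 h at 37 C, given compound (0.59 nM to 92 uM) plus 0.4 nM T3 (final) for 18 h, then CCF4 for 2 h at RT; Hill fit gave IC50.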

[19] = target: Tumor necrosis factor (Homo sapiens) (UniProt P01375); test: qHTS assay to identify small molecules that stimulate Tumor Necrosis Factor-alpha (TNF-alpha) secretion (AID 651757; active means well fitted curve in the direction sought with a large enough effect in the signal ratio; the % refers to the signal ratio)
How it was run: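 Secreted TNF-alpha quantified by TR-FRET sandwich of two labeled anti-TNF-alpha antibodies, incubated 3 hr at room temperature. Preceded by 17 hr, 37 C compound treatment of THP-1 cells at 3000 cells/well.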

[20] = qHTS assay for small molecule agonists of the antioxidant response element (ARE) signaling pathway measured by Nrf2-dependant transcriptional activity (AID 720636; active means well fitted curve in the direction sought with a large enough effect in the repeat runs; an effect the other way counts as inactive or inconclusive)
How it was run: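 ARE-luc HepG2 cells carrying an Nrf2-responsive luciferase reporter, in medium with 1% dialyzed FBS, exposed to compound for 16 hr at 37 C, 5% CO2. Luminescence read 30 min after ONE-Glo addition.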

Sequence of Retinoic acid receptor RXR-alpha (Homo sapiens) (P19793 whole entry, looked up): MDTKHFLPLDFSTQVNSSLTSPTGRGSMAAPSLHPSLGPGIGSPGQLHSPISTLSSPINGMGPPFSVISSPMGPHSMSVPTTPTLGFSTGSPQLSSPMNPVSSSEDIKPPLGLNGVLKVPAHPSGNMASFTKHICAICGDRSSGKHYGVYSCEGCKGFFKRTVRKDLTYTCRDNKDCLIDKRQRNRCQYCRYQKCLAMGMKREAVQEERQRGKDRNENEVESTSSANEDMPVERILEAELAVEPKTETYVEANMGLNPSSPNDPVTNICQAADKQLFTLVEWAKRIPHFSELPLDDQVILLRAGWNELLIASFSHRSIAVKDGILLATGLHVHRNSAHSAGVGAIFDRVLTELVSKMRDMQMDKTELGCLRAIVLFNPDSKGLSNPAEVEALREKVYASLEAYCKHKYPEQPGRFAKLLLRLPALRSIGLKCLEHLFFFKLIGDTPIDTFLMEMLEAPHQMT
Sequence of Thyroid hormone receptor beta (Homo sapiens) (P10828 whole entry, looked up): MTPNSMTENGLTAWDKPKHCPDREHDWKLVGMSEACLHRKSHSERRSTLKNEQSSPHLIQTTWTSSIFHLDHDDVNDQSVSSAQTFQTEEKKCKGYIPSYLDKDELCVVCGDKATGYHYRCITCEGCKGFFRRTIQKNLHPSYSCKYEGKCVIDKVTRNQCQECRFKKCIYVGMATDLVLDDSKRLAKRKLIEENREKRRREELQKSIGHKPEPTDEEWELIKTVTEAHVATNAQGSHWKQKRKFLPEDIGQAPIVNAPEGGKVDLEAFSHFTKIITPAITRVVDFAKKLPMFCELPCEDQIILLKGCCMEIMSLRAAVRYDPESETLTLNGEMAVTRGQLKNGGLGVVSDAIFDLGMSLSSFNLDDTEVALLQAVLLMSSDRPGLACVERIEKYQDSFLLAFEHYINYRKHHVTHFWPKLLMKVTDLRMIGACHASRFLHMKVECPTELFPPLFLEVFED
Sequence of Tumor necrosis factor (Homo sapiens) (P01375 whole entry, looked up): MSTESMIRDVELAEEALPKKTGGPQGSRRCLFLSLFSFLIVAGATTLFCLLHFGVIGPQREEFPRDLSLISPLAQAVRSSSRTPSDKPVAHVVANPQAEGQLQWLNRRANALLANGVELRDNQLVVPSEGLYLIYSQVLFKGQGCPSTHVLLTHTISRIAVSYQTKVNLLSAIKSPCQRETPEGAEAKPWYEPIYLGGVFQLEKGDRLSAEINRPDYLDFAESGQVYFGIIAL

SMILES | outcome [1] | Potency [2] | Potency [3] | Potency [4] | Potency [5] | Potency [6] | Potency [7] | Potency [8] | Potency [9] | Potency [10] | Potency [11] | Potency [12] | Potency [13] | Potency [14] | Potency [15] | max response [16] | max response [17] | activity change % (negative = inhibition) [18] | outcome [19] | outcome [20]
ClC(Cl)(Cl)c1ccccc1 | inactive | inactive | inactive | inactive | inactive | inactive | inactive | inactive | inactive | inactive | inactive | inactive | inactive | inactive | inactive | -5.33% and -1.27% | 9.82% (inactive) and 8.91% (inactive) | -2.31% (inactive) and -2.68% (inactive) | inactive | inactive
COc1ccc(C=O)cc1OC | inactive | inactive | inactive | inactive | inactive | inactive | inactive | inactive | inactive | inactive | inactive | inactive | inactive | inactive | inactive | -5.56% and -4.77% | -9.7% (inactive) and -21.1% (inactive) | 2.18% (inactive) and 12.7% (inactive) |  | inactive
O=[N+]([O-])c1ccc(Cl)c(Cl)c1 | inactive | inactive | inactive | inactive | inactive | inactive | inactive | inactive | inactive | inactive | inactive | inactive | inactive | inactive | inactive | -6.04% | 7.29% (inactive) | -4.24% (inactive) | inactive | inactive
CCN(CC)c1ccccc1 | inactive | inactive | inactive | inactive | inactive | inactive | inactive | inactive | inactive | inactive | inactive | inactive | inactive | inactive | inactive | -5.5% | 4.5% (inactive) | -7.69% (inactive) | inactive | inactive
COc1ccc(N)cc1 | inactive | inactive | inactive | inactive | inactive | inactive | inactive | inactive | inactive | inactive | inactive | inactive | inactive | inactive | inactive | 0.204% and 7.89% | -1.34% (inactive) and 19.9% (inactive) | 8.16% (inactive) and -11.7% (inactive) | inactive | inactive
Cc1ccc([N+](=O)[O-])cc1C | inactive | inactive | inactive | inactive | inactive | inactive | inactive | inactive | inactive | inactive | inactive | inactive | inactive | inactive | inactive | -4.65% and -9.04% | 17.5% (inactive) and -26.4% (inactive) | 13% (inactive) and 10.3% (inactive) | inactive | inactive
CCCC(=O)Cl | inactive | inactive | inactive | inactive | inactive | inactive | inactive | inactive | inactive | inactive | inactive | inactive | inactive | inactive | inactive | -5.53% | 15.7% (inactive) | 3.8% (inactive) | inactive | inactive
ClC(Cl)=C(Cl)C(Cl)=C(Cl)Cl | inactive | inactive | inactive | inactive |  |  |  |  |  |  |  |  | inactive | inactive | inactive | -3.71% and -13.6% | -0.928% (inactive) and 1.51% (inactive) | -2.4% (inactive) | inactive | inactive
c1ccc(-c2ccccc2)cc1 | inactive | inactive | inactive | inactive | inactive | inactive | inactive | inactive | inactive | inactive | inactive | inactive | inactive | inactive |  | -7.26% and -12.6% | -4.53% (inactive) and 7.05% (inactive) | -3.07% (inactive) and -0.354% (inactive) | inactive | inactive
Clc1nc(Cl)nc(Nc2ccccc2Cl)n1 | inactive | inactive | inactive | inactive | inactive | inactive | inactive | inactive | inactive | inactive | inactive | inactive | inactive | inactive | inactive | 1.32% | 8.47% (inactive) | 11.4% (inactive) | inactive | 
Clc1cccc(C(Cl)(Cl)Cl)n1 | inactive |  | inactive | inactive | inactive | inactive | inactive | inactive | inactive | inactive | inactive | inactive | inactive | inactive | inactive | -2.2% and -16.3% | 0.436% (inactive) and 2.35% (inactive) | -14.1% (inactive) and -4.27% (inactive) | inactive | inactive
CN=C=S | inactive | inactive | inactive | inactive | inactive | inactive | inactive | inactive | inactive | inactive | inactive | inactive | inactive | inactive | inactive | -16.3% and -0.556% | 0.0175% (inactive) and -8.56% (inactive) | -1.38% (inactive) and -7.2% (inactive) | inactive | inactive
CCC[CH2][Sn]([Cl])([Cl])[Cl] | inactive | inactive | inactive | inactive | inactive | inactive | inactive | inactive | inactive | inactive | inactive | inactive | inactive | inactive | inactive | -9.08% and -6.63% | -1.26% (inactive) and -2.57% (inactive) | 9.88% (inactive) | inactive | inactive
ClC(Cl)=C(Cl)Cl | inactive | inactive | inactive | inactive | inactive | inactive | inactive | inactive | inactive | inactive | inactive | inactive | inactive | inactive | inactive | -6.82% and -0.572% | 2.53% (inactive) and 3.68% (inactive) | -10.3% (inactive) and -3.55% (inactive) | inactive | inactive
c1ccc(OP(Oc2ccccc2)Oc2ccccc2)cc1 | inactive | inactive | inactive | inactive | inactive | inactive | inactive | inactive | inactive | inactive | inactive | inactive | inactive | inactive | inactive | -3.76% and -10.6% | 4.67% (inactive) and -4.17% (inactive) | 5.76% (inactive) | inactive | inactive
CCCCOCCOP(=O)(OCCOCCCC)OCCOCCCC | inactive | inactive | inactive | inactive | inactive | inactive | inactive | inactive | inactive | inactive | inactive | inactive | inactive | inactive | inactive | 2.76% and -5.2% | -9.74% (inactive) and -1.56% (inactive) | -2.2% (inactive) and -9.56% (inactive) |  | inactive
